The values below come from publication PMC5540273 (PLoS ONE, 2017).

Test systems include ERN1; FER; FES; FGFR1; FGFR2; FGFR3; FGFR4; FGR; FLT1; FLT3-autoinhibited; FLT3; FLT4; FRK.
What all share (settings): concentration: 1 μM,replicates: in singlicate; n = 1
Another assay has as its system T1, ERK1.
T1 construct: gene MAPK3

The test system of the next assay is T2, ERK2.
T2 construct: gene MAPK1

The test system of a further assay is T3, ERK3.
T3 construct: gene MAPK6

Another assay relates to T4, ERK4.
T4 construct: gene MAPK4

For another assay, the system named is T5, ERK5.
T5 construct: gene MAPK7

In the next assay the test system is T6, ERK8.
T6 construct: gene MAPK15

The subject of the next assay is T7, FAK.
T7 construct: gene PTK2
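Further: KINOMEscan kinase panel screen.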

As for `Cl.Cl.NC[C@H](CC1CCCCC1)NC(=O)c1ccc(-c2ccnc3[nH]ccc23)s1` [GSK1581428], the “%Inh” value with ERK1 worked out at 18%; with ERK2, 31%; with ERK3 it was 0%; in the assay with ERK4, 0%; with ERK5, 0%; in the assay on ERK8, 78%. For the same compound, the “%Inh” value turned out to be 6% in the assay on ERN1; 48% in the assay on FAK; 14% in the assay on FER; 5% with FES; 26% in the assay on FGFR1; 0% in the assay with FGFR2. For the same compound, the “%Inh” value in the assay with FGFR3 is 6%; in the assay with FGFR4, 0%; in the assay with FGR it was 25%; in the assay with FLT1 it was 42%; in the assay on FLT3-autoinhibited it was 26%; in the assay on FLT3, 91.9%. Besides, the “%Inh” value with FLT4 was found to be 13%; in the assay with FRK it was 10%.

For `COC(=O)c1cccc(NC(=O)NC2CCN(c3ccnc(NCc4ccc(F)cc4)n3)CC2)c1` [GSK1379860], the “%Inh” value in the assay on ERK1 came out at 0%; with ERK2, 14%; in the assay on ERK3, 14%; in the assay with ERK4, 0%; in the assay with ERK5 it was 22%; with ERK8 it was 35%. Moreover, the “%Inh” value came to 0% in the assay with ERN1; 0% in the assay with FAK; 10% in the assay with FER; 1% in the assay with FES; 3% in the assay with FGFR1; 27% with FGFR2. The “%Inh” value came to 11% with FGFR3; 0% with FGFR4; 11% in the assay on FGR; 42% with FLT1; 24% in the assay with FLT3-autoinhibited; 0% in the assay on FLT3. Also, the “%Inh” value came to 38% in the assay with FLT4 and 16% in the assay on FRK.

Take `COc1cccc(CNC(=O)NC2CCN(c3ccnc(Nc4cc(OC)c(OC)c(OC)c4)n3)C2)c1` (centres unmarked) [GSK1379765]: the “%Inh” value is 0% with ERK1; 0% in the assay on ERK2; 33% in the assay on ERK3; 0% in the assay with ERK4; 0% in the assay with ERK5; 0% with ERK8. Besides, the “%Inh” value in the assay with ERN1 is on record as 3%; in the assay with FAK it was 0%; with FER, 26%; in the assay on FES, 0%; in the assay on FGFR1, 0%; in the assay on FGFR2 it was 49%. Also, the “%Inh” value in the assay with FGFR3 stood at 23%; in the assay with FGFR4, 2%; in the assay with FGR, 18%; with FLT1, 26%; in the assay with FLT3-autoinhibited, 14%; in the assay with FLT3 it was 47%. In addition, the “%Inh” value with FLT4 is recorded as 23%; in the assay on FRK, 21%.

For the compound `COc1cc2c(Nc3ccc(NC(=O)c4ccccc4)cc3)ncnc2cc1OCCCN1CCOCC1` [GSK301329], the “%Inh” value in the assay with ERK1 is on record as 4%; in the assay with ERK2, 3%; with ERK3 it was 0%; in the assay with ERK4 it was 0%; with ERK5, 0%; in the assay with ERK8, 0%. The “%Inh” value worked out at 46% with ERN1; 0% with FAK; 4% in the assay on FER; 0% in the assay on FES; 0% with FGFR1; 0% in the assay on FGFR2. In addition, the “%Inh” value was 6% in the assay with FGFR3; 0% in the assay on FGFR4; 35% in the assay with FGR; 26% in the assay with FLT1; 0% in the assay on FLT3-autoinhibited; 35% in the assay on FLT3. The “%Inh” value is recorded as 5% with FLT4 and 7% with FRK.

As to `CN1CCN(CCCNc2nccc(-c3c(-c4ccc(F)cc4)nn4cc(C(N)=O)ccc34)n2)CC1` [GW622475], the “%Inh” value is recorded as 0% in the assay on ERK1; 2% in the assay on ERK2; 5% in the assay with ERK3; 36% in the assay with ERK4; 0% in the assay with ERK5; 0% in the assay on ERK8. Besides, the “%Inh” value is recorded as 35% in the assay on ERN1; 0% with FAK; 26% in the assay with FER; 0% in the assay with FES; 28% in the assay with FGFR1; 0% in the assay on FGFR2. Further, the “%Inh” value in the assay with FGFR3 stood at 8%; with FGFR4, 0%; with FGR it was 0%; in the assay with FLT1, 54%; in the assay with FLT3-autoinhibited, 1%; with FLT3 it was 10%. The “%Inh” value in the assay with FLT4 was 28%; with FRK, 0%.

With `Cc1nnc(-c2ccc3occ(-c4ccc(S(C)=O)cc4)c3n2)o1` (centres unmarked), the “%Inh” value in the assay with ERK1 came out at 0%; in the assay on ERK2, 19%; with ERK3 it was 0%; in the assay with ERK4 it was 0%; with ERK5, 0%; with ERK8, 0%. In addition, the “%Inh” value in the assay on ERN1 worked out at 0%; with FAK, 0%; in the assay with FER, 0%; with FES it was 15%; in the assay on FGFR1, 0%; with FGFR2, 0%. In addition, the “%Inh” value stood at 0% with FGFR3; 0% in the assay with FGFR4; 25% in the assay on FGR; 0% in the assay with FLT1; 0% in the assay on FLT3-autoinhibited; 0% in the assay with FLT3. In addition, the “%Inh” value with FLT4 and in the assay on FRK was 0% each time.

Turning to `O=C(Nc1cccc(Oc2ccc3nccn3n2)c1)Nc1cccc(C(F)(F)F)c1`, the “%Inh” value in the assay with ERK1 stood at 0%; in the assay on ERK2, 0%; in the assay on ERK3, 0%; in the assay on ERK4, 1%; with ERK5, 2%; with ERK8 it was 18%. Further, the “%Inh” value with ERN1 was determined as 6%; with FAK, 2%; in the assay on FER it was 0%; in the assay on FES it was 2%; with FGFR1 it was 29%; in the assay on FGFR2 it was 4%. Moreover, the “%Inh” value is recorded as 0% with FGFR3; 0% in the assay on FGFR4; 18% in the assay on FGR; 93.2% with FLT1; 0% in the assay with FLT3-autoinhibited; 59% in the assay on FLT3. Besides, the entries for the “%Inh” value with FLT4 and with FRK were 99% and 77%, respectively.

For the compound `CN(c1ccccc1CNc1nc(Nc2ccc3c(c2)CC(=O)N3)ncc1C(F)(F)F)S(C)(=O)=O`, the “%Inh” value with ERK1 was 68%; in the assay on ERK2, 82%; in the assay with ERK3, 0%; in the assay with ERK4, 5%; with ERK5, 24%; with ERK8 it was 95.8%. Moreover, the “%Inh” value in the assay on ERN1 is 0%; in the assay with FER, 82%; in the assay on FES, 70%; in the assay with FGFR1, 68%; in the assay with FGFR2 it was 64%; in the assay on FGFR3 it was 47%. Further, the “%Inh” value in the assay on FGFR4 came to 11%; in the assay with FGR it was 37%; in the assay with FLT1, 53%; with FLT3-autoinhibited, 19%; in the assay on FLT3, 99.5%; in the assay on FLT4, 85%. Moreover, the “%Inh” value in the assay on FRK was determined as 54%.

Regarding `Cn1cc(-c2cccc3c(N)c(C(N)=O)nnc23)cn1`, the “%Inh” value with ERK1 is 5%; in the assay on ERK2, 27%; in the assay on ERK3, 0%; in the assay with ERK4, 0%; in the assay with ERK5, 0%; with ERK8 it was 0%. Moreover, the “%Inh” value in the assay with ERN1 is reported as 33%; with FAK, 21%; in the assay on FER it was 8%; in the assay on FES, 8%; with FGFR1 it was 25%; in the assay on FGFR2, 2%. Further, the “%Inh” value is given as 12% with FGFR3; 9% in the assay with FGFR4; 9% in the assay with FGR; 0% in the assay on FLT1; 30% with FLT3-autoinhibited; 27% in the assay with FLT3. Also, the “%Inh” value with FLT4 is reported as 15%; in the assay with FRK it was 2%.

For the compound `CC(C(=O)NC1CCN(c2ccnc(Nc3ccc(F)cc3)n2)C1)c1ccc(Cl)cc1` (centres unmarked) [GSK1379713], the “%Inh” value in the assay on ERK1, in the assay with ERK2, in the assay on ERK3, with ERK4, in the assay with ERK5 and with ERK8 was 0% each time. In addition, the “%Inh” value with ERN1 is reported as 0%; in the assay on FAK, 0%; in the assay with FER, 46%; in the assay on FES, 1%; with FGFR1, 0%; in the assay on FGFR2 it was 11%. Further, the “%Inh” value in the assay with FGFR3 came out at 9%; with FGFR4, 0%; with FGR it was 0%; with FLT1, 33%; in the assay with FLT3-autoinhibited, 0%; in the assay on FLT3 it was 8%. For the same compound, the “%Inh” value in the assay with FLT4 and in the assay with FRK was 0% in each case.

For the compound `FC(F)(F)c1cc(Br)cc(Nc2nccc(-c3cnn4ncccc34)n2)c1` [GW810578], the “%Inh” value in the assay on ERK1 is listed as 0%; in the assay on ERK2, 25%; in the assay on ERK3, 16%; with ERK4 it was 0%; in the assay with ERK5 it was 0%; in the assay on ERK8, 99.5%. Moreover, the “%Inh” value was 59% in the assay with ERN1; 18% with FAK; 0% in the assay on FER; 0% with FES; 4% in the assay with FGFR1; 0% with FGFR2. Further, the “%Inh” value with FGFR3 is 0%; in the assay with FGFR4 it was 77%; in the assay with FGR it was 16%; in the assay with FLT1 it was 30%; in the assay on FLT3-autoinhibited, 70%; in the assay on FLT3 it was 95.7%. The “%Inh” value amounted to 6% in the assay with FLT4 and 0% in the assay with FRK.

Regarding `Cl.Nc1n[nH]c2cc(-c3ccccn3)ccc12` [GSK2189892], the “%Inh” value amounted to 0% with ERK1; 0% in the assay with ERK2; 0% in the assay with ERK3; 31% with ERK4; 0% in the assay on ERK5; 0% in the assay on ERK8. The “%Inh” value is recorded as 0% with ERN1; 0% in the assay on FAK; 13% with FER; 0% with FES; 0% in the assay on FGFR1; 15% in the assay with FGFR2. Moreover, the “%Inh” value was 0% with FGFR3; 0% in the assay on FGFR4; 10% in the assay with FGR; 19% in the assay with FLT1; 0% with FLT3-autoinhibited; 0% in the assay on FLT3. Also, the “%Inh” value with FLT4 came to 0%; with FRK, 1%.

For `CCCC(=O)Nc1n[nH]c2ncccc12` [SB-601436], the “%Inh” value with ERK1, in the assay on ERK2, in the assay on ERK3, in the assay with ERK4, in the assay with ERK5 and in the assay with ERK8 was 0% in each case. In addition, the “%Inh” value was found to be 0% with ERN1; 0% in the assay on FAK; 0% in the assay on FER; 12% in the assay with FES; 0% in the assay with FGFR1; 0% with FGFR2. Further, the “%Inh” value in the assay on FGFR3 is listed as 0%; in the assay on FGFR4, 0%; in the assay on FGR, 30%; in the assay on FLT1, 0%; in the assay with FLT3-autoinhibited, 0%; with FLT3 it was 13%. Also, the “%Inh” value with FLT4 and with FRK was 0% in each case.

As to `Cn1ccc2ncnc(Oc3ccc(NC(=O)Nc4cccc(C(F)(F)F)c4)c(Cl)c3)c21`, the “%Inh” value with ERK1 is 0%; with ERK2, 18%; with ERK3, 0%; in the assay on ERK4 it was 10%; with ERK5 it was 12%; in the assay with ERK8, 11%. Moreover, the “%Inh” value with ERN1 is on record as 15%; in the assay with FAK, 41%; with FER, 0%; in the assay on FES, 9%; in the assay with FGFR2, 10%; with FGFR3 it was 0%. Further, the “%Inh” value was 14% in the assay on FGFR4; 5% with FGR; 99.6% with FLT1; 0% with FLT3-autoinhibited; 84% with FLT3; 99.9% in the assay with FLT4. The “%Inh” value in the assay on FRK was determined as 94.9%.
